Potency data for 40 compounds are collected here from PubChem BioAssay (Tox21).

SMILES strings stand for the structures. Results filed as inconclusive are left out. Where a call stands in place of a potency, no number is given. Active and inactive are the calls of the source. Calls come from the whole dose curve.
Potency is the fitted concentration of half-maximal effect.

The assay is described as follows: qHTS assay to identify small molecule agonists of the endoplasmic reticulum stress response signaling pathway - cell viability counter screen (AID 1159517). Note: nearly all actives have a fitted effect of over 50% in size. To be noted: ESRE-bla HeLa viability, CellTiter-Glo luminescence, 5 h; series mostly up to 61 µM. The source says:
U.S. Tox21 Program National Center for Advancing Translational Sciences [NCATS] NIH Chemical Genomics Center [NCGC] U.S. Environmental Protection Agency [EPA] National Institutes of Environmental Health Sciences [NIEHS] National Toxicology Program [NTP] U.S. Food and Drug Administration [FDA] Tox21 Assay Overview: Endoplasmic Reticulum (ER) plays an important role in cellular signaling, protein folding/maturation, stress response, lipid biosynthesis, calcium storage and release etc. Under stress conditions, proteins in ER misfold or unfold, and leading to the expression of ER stress responsive genes. ER stress has been associated with a variety of pathophysiological conditions such as cancer, inflammation, neurodegenerative diseases, diabetes, ischemic heart disease etc. To identify the compounds that induce ER stress response, an ER stress reporter cell line, CellSensor ESRE-bla HeLa (Life Technologies, Carlsbad, CA) containing a beta-lactamase reporter gene under control of the Endoplasmic reticulum Stress Response Element (ESRE) was used to screen Tox21 10K compound library. The cytotoxicity of the Tox21 compound library against the ESRE-bla HeLa cell line was tested in parallel by measuring cell viability using the CellTiter-Glo assay in the same wells.
Tox21 Assay Protocol Summary: ESRE-bla HeLa cells were dispensed at 1,500 cells/6 uL of assay medium per well into black wall/clear-bottom 1536-well plates using a Multidrop Combi (ThermoFisher Scientific, Waltham, MA) dispenser. After the assay plates were incubated at 37 C and 5% CO2 for an overnight, 23 nL of compounds dissolved in DMSO, positive controls or DMSO only was transferred to the assay plate by a Pintool station (Kalypsys, San Diego, CA). The assay plates were incubated at 37 C and 5% CO2 for 5 hr. One uL of LiveBLAzer B/G FRET substrate (Life Technologies) was added using a FRD (Flying Reagent Dispenser, Aurora Discovery, San Diego, CA) and the plates were incubated at room temperature for 2 hr. Fluorescence intensity (405 nm excitation, 460 nm and 530 nm emissions) was measured using an Envision plate reader (PerkinElmer, Shelton, CT). For cytotoxicity, 4 ul/well of CellTiter-Glo reagent was added into the assay plates using an FRD. After 30 min incubation at room temperature, the luminescence intensity was measured using a ViewLux plate reader (PerkinElmer).
On the technique in general: qHTS replaces the single test concentration by a dilution series.
Consider `COc1cc(CC#N)cc(OC)c1OC`, for which the Potency result is “inactive”.
As for `CN1C[C@H](C(=O)N[C@]2(C)O[C@@]3(O)[C@@H]4CCCN4C(=O)[C@H](Cc4ccccc4)N3C2=O)C=C2c3cccc4[nH]cc(c34)C[C@H]21`, the entry is “inactive”.
With `CCSCc1ccccc1OC(=O)NC`, the Potency entry was “inactive”.
The same measure for `ClCc1ccccc1Cl`: “inactive”.
As for `CC(Oc1cccc(Cl)c1)C(=O)O` (stereo not given), the entry is “inactive”; as for `C=CCc1ccccc1O`, “inactive”.
As to `CC[N+]1(C)CCCC(OC(=O)C(O)(c2ccccc2)c2ccccc2)C1` (stereo not given), the Potency result was “inactive”.
The same measure for `CCC1(C2=NCCN2)Cc2ccccc2O1` (stereo not given): “inactive”; for `Cc1ncc(C[n+]2csc(CCO)c2C)c(N)n1`: “inactive”.
As to `CCCCC(CC)COC(=O)c1c(Br)c(Br)c(Br)c(Br)c1C(=O)OCC(CC)CCCC` (stereo not given), the Potency result is “inactive”.
The same measure for `CC1(C)CC(=O)CC(C)(C)N1[O]`: “inactive”; for `O=CC=O`: “inactive”; for `CCC1CCC(=O)O1` (stereo not given): “inactive”.
As to `CCOC(=O)c1cn2nc(OP(=S)(OCC)OCC)cc2nc1C`, the Potency entry is “inactive”.
As for `CCCCNC(=O)OCC#CI`, the entry is “inactive”.
As for `CC(C)CCCCCCCOC(=O)c1ccccc1C(=O)OCCCCCCCC(C)C`, the entry is “inactive”; as for `CCCCOC(=O)CCC(=O)OCCCC`, “inactive”; as for `O=C([O-])c1ccccn1.O=C([O-])c1ccccn1.O=C([O-])c1ccccn1.[Cr+3]`, “inactive”.
For the compound `Nc1cccc2ccccc12`, the Potency entry was “inactive”.
`Cc1ccc2c(C)cccc2c1`: the Potency entry was “inactive”.
As for `CCOP(=S)(OCC)SCSc1cc(Cl)ccc1Cl`, the entry is “inactive”; as for `NNCCO`, “inactive”.
As for `O=C(O)c1cc(I)cc(I)c1I`, the entry is “inactive”.
The same measure for `Cc1nc2ccccc2c(=O)n1-c1ccccc1Cl`: “inactive”; for `CON(C)C(=O)Nc1ccc(Cl)cc1`: “inactive”; for `CCCN(CCC)C(=O)Cc1c(-c2ccc(Cl)cc2)nc2ccc(Cl)cn12`: “inactive”.
Turning to `SCc1ccccc1`, the Potency entry is “inactive”.
The same measure for `CCOP(=S)(S)OCC`: “inactive”; for `O=C(CCl)CCl`: 43.6 µM (active).
The same measure for `CNC(=O)Oc1cccc(N=CN(C)C)c1`: “inactive”; for `CCCBr`: “inactive”; for `CCOC(=O)C1OC1(C)c1ccccc1` (stereo not given): “inactive”.
As for `CC(C)(C)N(NC(=O)c1ccc(Cl)cc1)C(=O)c1ccccc1`, the entry is “inactive”; as for `C[CH2][Hg][S]c1ccccc1C(=O)O`, 6.74 µM (active); as for `Nc1ccc2c(c1)Cc1ccccc1-2`, “inactive”.
For `COc1cc(C[C@@H](C)N)c(OC)cc1Br`, the Potency entry was “inactive”.
With `Nc1ccccc1C(=O)OCCc1ccccc1`, the Potency entry was “inactive”.
The same measure for `CCC1(CCC(C)C)C(=O)NC(=O)NC1=O`: “inactive”.
The same measure for `CC(C)(C#N)C(C)(C)C#N`: “inactive”; for `CCCC(C)(COC(N)=O)COC(=O)NC(C)C` (stereo not given): “inactive”.
